# Cl transport mod: modulators of human KCC2 chloride dependent transport; actives 2.2% (n = 190,000); B-score of Tl+ flux slope (higher = more flux/activation; lower = inhibition) at 10 µM; KCC2 cells, thallium flux FluoZin-2 fluorescence; Q9H2X9;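 active = thallium flux slope and its plate-corrected score both differing from the plate sample mean at a set confidence after two filtering rounds, in either direction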;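 also: slope of fluorescence scaled to starting intensity during 10 to 20 s after thallium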
# Target sequence (Q9H2X9 whole entry, looked up): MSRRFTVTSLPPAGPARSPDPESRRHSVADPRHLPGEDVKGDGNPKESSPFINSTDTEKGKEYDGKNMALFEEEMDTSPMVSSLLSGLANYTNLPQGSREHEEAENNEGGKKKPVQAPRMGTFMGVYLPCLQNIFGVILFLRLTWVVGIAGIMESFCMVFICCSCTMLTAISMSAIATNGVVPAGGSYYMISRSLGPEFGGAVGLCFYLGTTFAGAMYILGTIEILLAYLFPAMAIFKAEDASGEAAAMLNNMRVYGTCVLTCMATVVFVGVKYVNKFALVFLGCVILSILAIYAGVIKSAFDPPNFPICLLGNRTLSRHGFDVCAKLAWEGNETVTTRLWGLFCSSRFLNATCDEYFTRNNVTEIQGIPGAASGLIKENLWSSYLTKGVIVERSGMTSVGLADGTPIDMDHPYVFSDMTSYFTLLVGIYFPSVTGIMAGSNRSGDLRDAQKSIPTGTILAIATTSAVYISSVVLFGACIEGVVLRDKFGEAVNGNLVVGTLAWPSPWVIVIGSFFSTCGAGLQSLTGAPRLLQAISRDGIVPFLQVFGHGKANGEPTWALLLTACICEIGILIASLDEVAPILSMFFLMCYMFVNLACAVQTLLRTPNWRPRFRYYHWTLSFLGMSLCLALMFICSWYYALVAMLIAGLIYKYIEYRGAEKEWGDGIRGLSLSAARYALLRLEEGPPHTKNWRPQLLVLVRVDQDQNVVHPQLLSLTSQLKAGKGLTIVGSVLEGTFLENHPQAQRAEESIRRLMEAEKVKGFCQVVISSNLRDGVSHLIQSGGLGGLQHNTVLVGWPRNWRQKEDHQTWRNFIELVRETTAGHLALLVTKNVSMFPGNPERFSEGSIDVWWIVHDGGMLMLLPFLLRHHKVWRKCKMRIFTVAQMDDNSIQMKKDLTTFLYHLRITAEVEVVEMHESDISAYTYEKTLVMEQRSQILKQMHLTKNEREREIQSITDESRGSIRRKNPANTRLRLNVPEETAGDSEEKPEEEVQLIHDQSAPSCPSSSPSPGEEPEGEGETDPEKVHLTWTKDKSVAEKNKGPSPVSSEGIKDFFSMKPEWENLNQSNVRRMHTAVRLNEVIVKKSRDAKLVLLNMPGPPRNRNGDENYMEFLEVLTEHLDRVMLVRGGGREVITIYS
# Measles CPE: protection of cells from measles virus; Measles virus-infected cells, CPE protection, absorbance; actives 1.5% (n = 140,000); protection (pct of control), % at 4 µM; AID 841; in the data active = protection mostly above about 24%, no sharp cut-off; inactive = mostly below about 26%
# HSV replic up: HSV replication enhancement; actives 0.005% (n = 220,000); HSV replication augmentation in cells, fold increase; maximum fold increase; AID 1956; in the data active = maximum fold increase above about 1.5; inconclusive = no clear call, values can overlap the other calls; tested in PC3 cells
# ROMK mod: human ROMK K+ channel modulation, primary screen; P48048; B-score at 10 µM; Tet-inducible ROMK, thallium flux fluorescence; actives lie on both sides; actives 2% (n = 130,000);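 active = signal ratio slope over the read window, or its plate-corrected B-score, at least 3 SD from the plate mean, either direction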;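 also: B-score of the F/F0 ratio slope over 7 to 12 s after thallium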
# Arbovirus anti: antivirals against arbovirus infection. actives 0.37% (n = 200,000). arbovirus infection cell-based antiviral screen. inhibition, % at 10 µM; in the data active = inhibition above about 30%
# KCC2 sec1: KCC2 (human) modulation, secondary assay; shares compounds with Cl transport mod; HEK293-KCC2, thallium flux, FluoZin2 fluorescence; active compounds read high; normalised thallium flux (F/F0 slope) at 10 µM; actives 15% (n = 3,700); AID 1713;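 active = thallium flux slope above the same plate's solvent-only control mean plus 3 SD; inconclusive = the two replicate wells disagree; inactive = no significant difference from solvent-only control wells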
# KCC2 bumet counter: bumetanide-insensitive thallium flux in KCC2 cells with ouabain, counter-screen. shares compounds with Cl transport mod. HEK293-KCC2 + bumetanide/ouabain, thallium flux FluoZin2; active compounds read high. normalized thallium flux at 10 µM. actives 49% (n = 3,700). AID 1714;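 active = thallium entry rate above the same plate's blocked-transporter control wells by more than 3 SD; inconclusive = the two repeat wells disagree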;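 also: raw slope of fluorescence over initial fluorescence between 10 and 20 s after thallium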
# KCC2 secondary2: confirmation of human KCC2 transport modulators | normalized thallium flux at 10 µM | actives 23% (n = 3,700) | HEK293-KCC2, thallium flux FluoZin2 fluorescence; actives lie on both sides; F/F0 rise rate, 10–20 s post-thallium | shares compounds with Cl transport mod;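 active = thallium flux slope more than 3 SD above or below the plate's solvent-only control mean, mostly below; inconclusive = the two repeat wells disagreed; inactive = no significant shift from solvent-only controls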
# HEK counter1: parental HEK flux effect, counter-screen; thallium flux rate (normalised fluorescence) at 10 µM; shares compounds with Cl transport mod; actives 46% (n = 3,700); HEK293 parental cells, thallium flux FluoZin2, ouabain; baseline-ratio fluorescence slope, 10–20 s after thallium;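 active = thallium flux rate significantly above the same plate's solvent-only control wells, beyond their mean plus 3 SD; inconclusive = the two replicate wells gave conflicting results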
# KCC2 retest ouab: modulates human KCC2 on retest with ouabain; shares compounds with Cl transport mod; HEK293-KCC2, thallium flux FluoZin2 fluorescence; bidirectional: low = inhibitor, high = activator; raw Tl+ flux slope (below DMSO = inhibition, above = activation) at 10 µM; actives 48% (n = 3,700); AID 1717;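 active = thallium flux slope beyond 3 SD from same-plate DMSO control mean in most replicates, usually higher, sometimes lower; inconclusive = repeat tests gave conflicting results; inactive = no significant difference from controls in most replicates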;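 also: slope of initial-normalized fluorescence between seconds 10 and 20 after thallium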
# HEK counter2: parental HEK flux effect, counter-screen 2; thallium flux slope at 10 µM; actives 33% (n = 3,700); shares compounds with Cl transport mod; HEK293 parental, thallium flux FluoZin-2 fluorescence slope;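 active = thallium flux slope above the same plate's solvent-control mean plus 3 SD in both duplicate wells; inconclusive = duplicate wells that disagreed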;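 also: run without ouabain in cells lacking the KCC2 cotransporter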
# A number is an active result; 0 = inactive; ? = inconclusive; - = not tested or not shown. Only some compounds are listed: those with a hit (about 4% of all), similar ones and a draw of the others.
SMILES,Cl transport mod,Measles CPE,HSV replic up,ROMK mod,Arbovirus anti,KCC2 sec1,KCC2 bumet counter,KCC2 secondary2,HEK counter1,KCC2 retest ouab,HEK counter2
Cc1nc(C(=O)NNC(=O)c2ccc(Cl)cc2)cs1,9.89,-,0,0,-,?,0.0254,0,0.0123,0,?
O=C(CO/N=C/c1c(Cl)cccc1Cl)NNC(=O)c1ccc(Cl)cc1,6.66,-,0,0,-,0,0.0125,0,?,0,0
NS(=O)(=O)c1ccc(Oc2ccc(S(N)(=O)=O)cc2)cc1,0,-,0,0,0,-,-,-,-,-,-
O=C(O)/C=C/c1ccccc1Oc1ccc(Cl)cc1Cl,-6.58,-,0,0,0,0,0.00596,0.0214,0,?,0
CC(=O)c1c(N2CCN(Cc3ccccc3)CC2)nc(=S)n(Cc2ccccc2)c1C,0,0,0,0,0,-,-,-,-,-,-
O=[N+]([O-])c1ccc(NC(=S)NCCc2ccc(Cl)cc2)cc1,-4.99,0,0,-,0,0,0,0.0256,?,0,0
Cc1cc(C(=O)NNC(=O)c2cccc(Cl)c2)no1,7.36,-,0,-,-,0,0.0143,0,0.0139,?,0.0176
Cc1ccc(C(=O)Nc2nc(-c3ccc([N+](=O)[O-])cc3)cs2)o1,0,0,0,0,0,-,-,-,-,-,-
C/C(CC(=O)Nc1ccc(Cl)c(Cl)c1)=N\NC(=O)C(=O)N1CCCCC1,0,-,0,0,0,-,-,-,-,-,-
O=C(Nc1ncc(Cc2ccc(SC(F)F)cc2)s1)c1ccc(OC(F)F)cc1,0,0,0,0,0,-,-,-,-,-,-
CC(C)C(=O)Nc1cccc(C(=O)Nc2ccccc2C(=O)O)c1,-,0,0,0,0,-,-,-,-,-,-
CCOC(=O)c1sc(-c2cccc(C(F)(F)F)c2)nc1O,8.14,-,0,-,-,0,0.015,0,0.012,?,0.0135
CCOc1ccc(N=C2NC(=O)S/C2=C\c2ccc(N(C)C)cc2)cc1,-,0,-,-,0,-,-,-,-,-,-
Cc1cc(=O)oc2cc(OCC(=O)Nc3ccc(S(=O)(=O)N(C)C)cc3)ccc12,-,-,0,-,-,-,-,-,-,-,-
S=C(NCc1ccco1)Nc1ccc(Br)cc1Cl,4,-,0,0,0,0,0.011,0,0.0093,0,?
N#Cc1nc(COc2ccccc2Cl)oc1NCc1cccnc1,-2.99,0,0,-,0,0,0,0,0,0.0215,0
O=C(c1nn2c(C(F)(F)F)cc(-c3cccs3)nc2c1Br)N1CCCc2ccccc21,0,0,0,0,0,-,-,-,-,-,-
Cc1c(Nc2nc(-c3ccc(Cl)cc3)cs2)c(=O)n(-c2ccccc2)n1C,-4.52,0,-,-,0,0,0,0.0241,0.00576,0.0135,?
CC/C(=N/Nc1cccc(Cl)c1)c1cnnc(SC)n1,0,0,0,0,0,-,-,-,-,-,-
Cc1ccc(C(=O)Nc2nc3ccccc3c(=O)s2)cc1,41,0,0,0,0,0.027,0.14,0.054,0.079,0.11,0.029
COc1ccc(CCNC(=O)Cn2c([N+](=O)[O-])cnc2C)cc1OC,0,-,0,0,0,-,-,-,-,-,-
Cc1cc(-c2nnc(CCC(=O)N3CCN(Cc4cccc(F)c4)CC3)o2)c(C)o1,0,-,0,0,0,-,-,-,-,-,-
Cc1ccccc1OCCN1C(=O)c2ccccc2C1=O,0,0,-,-,0,-,-,-,-,-,-
CC1=NN(c2nc(-c3ccccc3)cs2)C(=O)C1N=Nc1ccccc1 (centres undefined),6.6,-,0,0,0,0,0.051,0,0.015,?,0
CCCCc1nnc(NC(=O)COc2ccc3c(C)cc(=O)oc3c2)s1,0,-,0,-,-,-,-,-,-,-,-
SMILES,Cl transport mod,Measles CPE,HSV replic up,ROMK mod,Arbovirus anti,KCC2 sec1,KCC2 bumet counter,KCC2 secondary2,HEK counter1,KCC2 retest ouab,HEK counter2
CC1CC(=O)NN1C(=O)c1ccccc1 (centres undefined),0,-,0,0,-,-,-,-,-,-,-
CCOC(=O)C1=C(CBr)NC(=O)NC1C (centres undefined),0,-,0,0,0,-,-,-,-,-,-
NC(=S)NNC(=O)c1cccc(Cl)c1,5.63,-,0,0,-,?,?,0,0.0101,0,?
CCOc1ccc(N2C(=O)C3ON(c4ccccc4)C(c4cccs4)C3C2=O)cc1 (centres undefined),0,-,0,0,0,-,-,-,-,-,-
Cc1nc(-c2cccc(Br)c2)ccc1C(=O)O,0,-,0,0,0,-,-,-,-,-,-
COc1cccc(CNC(=O)CSc2ccc(-c3cccs3)nn2)c1,-3.2,-,0,0,0,0,0,?,0,0,0
Cc1ccc2c(c1)nnn2C1CCN(S(=O)(=O)c2cccc(S(=O)(=O)N(C)C)c2)CC1,-,0,0,0,0,0,0,?,0,?,0
COc1cc(/C=C/c2ccc3c(Br)cc(Br)c(O)c3n2)ccc1O,7.52,-,?,-,-,0,0.0126,0,0.00906,0,0
Cc1onc(-c2ccccc2)c1C(=O)Nc1nc2c(s1)CCCC2,0,0,0,0,0,-,-,-,-,-,-
COCCCNC(=S)NCCNc1nc2c(C)c(C)ccc2cc1C#N,0,-,0,0,0,-,-,-,-,-,-
Oc1c(C=Nc2cccnc2)sc2ccccc12,0,0,0,0,0,-,-,-,-,-,-
Nc1nonc1C(=O)NCCN=Cc1ccccc1O,-4.6,0,0,-,-,?,?,0,0,0,0
CCOC(=O)Cc1csc(NC(=S)NC(=O)c2cc(OC)cc(OC)c2)n1,26.2,-,0,0,0,0.0146,0.0345,0,0.0234,0.0647,0.0116
C=CCn1c(SCC#N)nnc1-c1ccc2ncccc2c1,0,-,0,0,-,-,-,-,-,-,-
CC1CN=C(N(C(=S)Nc2ccccc2)c2cccc(C(F)(F)F)c2)S1 (centres undefined),0,-,0,-,-,-,-,-,-,-,-
Cc1ccc(Cn2c(SCC(=O)Nc3cc(C)on3)nc3ccccc3c2=O)cc1,-,0,0,0,0,0,0,?,0.016,0.027,0.019
O=C(Nc1nc2c(s1)CN(Cc1ccccc1)CC2)c1cccc(S(=O)(=O)N2CCc3ccccc32)c1,3.4,0,0,-,0,0.0045,0.0015,0.021,0.0051,0.013,0.0079
Nc1nc(-c2cc3ccccc3o2)cs1,0,-,0,0,-,-,-,-,-,-,-
CC(COc1ccccc1)N1CCC(CO)(Cc2ccccc2)CC1 (centres undefined),0,-,0,0,0,-,-,-,-,-,-
COCCNC(=O)CSc1ncnc2sc(-c3ccccc3)cc12,7.5,-,0,0,0,0,0.021,0,0.014,0.022,0.017
